Experimental data reported in PubChem BioAssay (Tox21).
Inconclusive results are not listed. Activity calls are given as the source filed them. Unless noted, the call rests on the fitted dose curve.

Key:
[1] = target: Acetylcholinesterase (Homo sapiens) (UniProt P22303); experiment: Acetylcholinesterase (AChE) small molecule antagonists: enzyme-based qHTS assay (AID 1347397); details: Potency: AChE enzyme activity inhibition; outcome: AChE enzyme activity inhibition; further: nearly all actives have a fitted effect of over 55% in size
Summary of the method: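 Human recombinant acetylcholinesterase; substrate acetylthiocholine; thiocholine quantified with DTNB (colorimetric). Compound preincubation 30 min RT; reaction 10 min RT.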

[2] = target: Acetylcholinesterase (Homo sapiens) (UniProt P22303); experiment: Acetylcholinesterase (AChE) small molecule antagonists: enzyme-based qHTS assay with human liver microsomes (AID 1347399); details: Potency: qHTS inhibition; outcome: qHTS inhibition; further: nearly all actives have a fitted effect of over 60% in size
Summary of the method: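 Recombinant human AChE (50 mU/mL in the enzyme mix) and human liver microsomes (0.25 mg/mL final) were preincubated with compound and NADPH (0.25 mg/mL final) for 30 min at 37 C. Acetylthiocholine/DTNB was then added; thiocholine was read colorimetrically after 10 min at room temperature.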

[3] = target: Acetylcholinesterase (Homo sapiens) (UniProt P22303); experiment: Acetylcholinesterase (AChE) small molecule antagonists: fluorescence cell-based qHTS assay (AID 1347398); details: Potency: AChE activity; outcome: AChE activity; further: nearly all actives have a fitted effect of over 50% in size
Summary of the method: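 Thiocholine generated from acetylthiocholine by SH-SY5Y cell AChE is detected with Thiolite Green (Ex/Em 490/520 nm) after 40 min at room temperature, following 30 min compound pretreatment at 37 C.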

[4] = qHTS assay for small molecule agonists of the p53 signaling pathway - cell viability (AID 651633);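 further: p53RE-bla HCT reporter cells with a stable beta-lactamase p53 reporter; series mostly up to about 83 µM; nearly all actives have a fitted effect of over 30% in size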
Summary of the method: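 p53RE-bla cells, seeded at 4,000 per well and rested 5 h at 37 C/5% CO2, received compounds in DMSO for 16 h at 37 C. CellTiter-Glo was then added, and luminescence was read after 30 min at room temperature to gauge cytotoxicity.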

[5] = qHTS assay for small molecules that induce genotoxicity in human embryonic kidney cells expressing luciferase-tagged ATAD5 - cell viability (AID 651634); further: nearly all actives have a fitted effect of over 25% in size
Summary of the method: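 Live-cell protease activity (CellTiter-Fluor, fluorescence) indicates viability. HEK293T cells with luciferase-tagged ATAD5; 15.5 hr compound treatment at 37C.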

[6] = qHTS assay for small molecule disruptors of the mitochondrial membrane potential - cell viability (AID 720634);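 further: human HepG2 liver cancer cells; series mostly up to about 83 µM; nearly all actives have a fitted effect of over 20% in size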
Summary of the method: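 Human hepatoma HepG2 cells were treated for 1 hr with test chemicals, then given m-MPI dye and CellTiter-Glo. Cell viability reflects luminescence proportional to cellular ATP.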

[7] = qHTS assay to test for compound auto fluorescence at 590 nm (red) in HepG2 cells (AID 720674; active means well fitted curve in the direction sought with a large enough effect in the repeat runs; an effect the other way counts as inactive or inconclusive)
Summary of the method: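 Intrinsic compound fluorescence in the red window (Ex/Em 540/590 nm) is measured in attached HepG2 cells exposed for 1 hr, DMSO vehicle as baseline, benchmarked to Rose Bengal sodium.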

[8] = qHTS assay to test for compound auto fluorescence at 535 nm (green) in HepG2 cells (AID 720675; active means well fitted curve in the direction sought with a large enough effect in the repeat runs; an effect the other way counts as inactive or inconclusive)
[9] = qHTS assay to test for compound auto fluorescence at 460 nm (blue) in HEK293 cells (AID 720678; active means well fitted curve in the direction sought with a large enough effect in the repeat runs; an effect the other way counts as inactive or inconclusive)
Summary of the method: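 Blue read-out at excitation 405 nm and emission 460 nm follows overnight compound exposure of HEK293 cells at 37C in 5% CO2. Activity is given as auto fluorescence equivalency to triamterene.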

[10] = qHTS assay to test for compound auto fluorescence at 590 nm (red) in HEK293 cells (AID 720679; active means well fitted curve in the direction sought with a large enough effect in the repeat runs; an effect the other way counts as inactive or inconclusive)
Summary of the method: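 Red channel, Ex/Em 540/590nm; signal expressed as equivalency to Rose Bengal sodium. HEK293, 2,000 cells/well, 10% dialyzed FBS; 23 nL compound pinned after 4-5 hr attachment; overnight 37C/5% CO2 before reading.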

[11] = qHTS assay to test for compound auto fluorescence at 535 nm (green) in HEK293 cells (AID 720680; active means well fitted curve in the direction sought with a large enough effect in the repeat runs; an effect the other way counts as inactive or inconclusive)
[12] = qHTS assay to test for compound auto fluorescence at 460 nm (blue) in HEK293 cell free culture (AID 720681; active means well fitted curve in the direction sought with a large enough effect in the repeat runs; an effect the other way counts as inactive or inconclusive)
Summary of the method: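 Test compounds were pinned into cell-free culture medium (DMEM with 10% FBS) and fluorescence was read directly at Ex/Em 405/460 nm. Signals were expressed as fluorescence equivalents of triamterene, with DMSO vehicle as control.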

[13] = qHTS assay to test for compound auto fluorescence at 535 nm (green) in HEK293 cell free culture (AID 720682; active means well fitted curve in the direction sought with a large enough effect in the repeat runs; an effect the other way counts as inactive or inconclusive)
Summary of the method: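 DMEM + 10% FBS, cell-free; cpd or DMSO pinned in; Ex485/Em535 read; output as fluorescein-equivalent signal.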

[14] = qHTS assay to test for compound auto fluorescence at 590 nm (red) in HEK293 cell free culture (AID 720683; active means well fitted curve in the direction sought with a large enough effect in the repeat runs; an effect the other way counts as inactive or inconclusive)
Summary of the method: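 Tox21 10K library compounds were pinned into cell-free DMEM with 10% FBS and fluorescence was read at excitation 540 nm. Activity is expressed as Rose Bengal sodium equivalency.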

[15] = qHTS assay to test for compound auto fluorescence at 590 nm (red) in HepG2 cell free culture (AID 720684; active means well fitted curve in the direction sought with a large enough effect in the repeat runs; an effect the other way counts as inactive or inconclusive)
Summary of the method: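 Measured in medium alone (MEM containing 10% FBS) following pintool addition of compound; emission at 590 nm with 540 nm excitation, referenced to Rose Bengal sodium.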

[16] = qHTS assay to test for compound auto fluorescence at 460 nm (blue) in HepG2 cell free culture (AID 720685; active means well fitted curve in the direction sought with a large enough effect in the repeat runs; an effect the other way counts as inactive or inconclusive)
Summary of the method: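 Compound (23 nL) or DMSO pinned into cell-free MEM with 10% FBS; blue fluorescence read at 405/460 nm excitation/emission, expressed as auto-fluorescence equivalency to triamterene.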

[17] = qHTS assay to test for compound auto fluorescence at 535 nm (green) in HepG2 cell free culture (AID 720686; active means well fitted curve in the direction sought with a large enough effect in the repeat runs; an effect the other way counts as inactive or inconclusive)
[18] = qHTS assay to test for compound auto fluorescence at 460 nm (blue) in HepG2 cells (AID 720687; active means well fitted curve in the direction sought with a large enough effect in the repeat runs; an effect the other way counts as inactive or inconclusive)
Summary of the method: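 Cells (2,000/well in MEM with 10% FBS) attached overnight at 37 C, then were exposed to compound or DMSO for 1 hr at 37 C, 5% CO2. Fluorescence read at Ex/Em 405/460 nm, expressed as triamterene-equivalent signal.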

[19] = target: Glucocorticoid receptor (Homo sapiens) (UniProt P04150); experiment: qHTS assay to identify small molecule antagonists of the glucocorticoid receptor (GR) signaling pathway (AID 720692; active means well fitted inhibition curve with a large enough effect in the signal ratio in the repeat runs, not every such curve was filed as active; the % refers to the signal ratio)
Summary of the method: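 Fluorescence from cleaved LiveBLAzer B/G FRET substrate reports GRE-driven beta-lactamase in HeLa cells; compounds are tested against 5 nM dexamethasone (final) over 18 h at 37 C, substrate incubation 2 h at room temperature.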

[20] = qHTS assay to identify small molecule antagonists of the glucocorticoid receptor (GR) signaling pathway - cell viability counter screen (AID 720693; active means well fitted curve in the direction sought with a large enough effect in the repeat runs; an effect the other way counts as inactive or inconclusive; further: nearly all actives have a fitted effect of over 55% in size)
[21] = qHTS assay for identifying genotoxic compounds that show differential cytotoxicity against isogenic chicken DT40 cell lines with known DNA damage response pathways - Rad54/Ku70 mutant cell line (AID 743015; active means well fitted curve in the direction sought with a large enough effect in the repeat runs; an effect the other way counts as inactive or inconclusive; further: nearly all actives have a fitted effect of over 60% in size)
[22] = qHTS assay to identify small molecule antagonists of the androgen receptor (AR) signaling pathway - cell viability counter screen (AID 743033; active means well fitted curve in the direction sought with a large enough effect in the repeat runs; an effect the other way counts as inactive or inconclusive; further: nearly all actives have a fitted effect of over 45% in size)
[23] = qHTS assay to identify small molecule antagonists of the thyroid receptor (TR) signaling pathway - cell viability counter screen (AID 743064; active means well fitted curve in the direction sought with a large enough effect in the repeat runs; an effect the other way counts as inactive or inconclusive; further: nearly all actives have a fitted effect of over 50% in size)
Summary of the method: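 Viability of T3-stimulated (1 nM final) GH3.TRE-Luc cells is measured by CellTiter-Fluor fluorescence after 23.5 h compound exposure at 37 °C plus 30 min reagent incubation.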

[24] = tested on: thyroid hormone receptor (rat, GH3 cells); experiment: qHTS assay to identify small molecule agonists of the thyroid receptor (TR) signaling pathway (AID 743066)
[25] = target: Estrogen receptor (Homo sapiens) (UniProt P03372); experiment: qHTS assay to identify small molecule antagonists of the estrogen receptor alpha (ER-alpha) signaling pathway (AID 743069; active means well fitted curve in the direction sought with a large enough effect in the signal ratio in the repeat runs, not every such curve was filed as active; the % refers to the signal ratio)
Summary of the method: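 Estradiol-stimulated ER-alpha-UAS-bla HEK293 cells, 18 hr compound exposure at 37C. LiveBLAzer B/G substrate, 2 hr RT, fluorescence read.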

[26] = qHTS assay to identify small molecule antagonists of the estrogen receptor alpha (ER-alpha) signaling pathway - cell viability counter screen (AID 743074);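 further: HEK293 cells carrying ER-alpha-UAS-bla reporter stimulated with 17beta-estradiol; nearly all actives have a fitted effect of over 45% in size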
[27] = target: Estrogen receptor (Homo sapiens) (UniProt P03372); experiment: qHTS assay to identify small molecule agonists of the estrogen receptor alpha (ER-alpha) signaling pathway (AID 743075);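 further: HEK293 GripTite cells with ER-alpha and UAS-driven beta-lactamase reporter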
[28] = target: Estrogen receptor (Homo sapiens) (UniProt P03372); experiment: qHTS assay to identify small molecule agonists of the estrogen receptor alpha (ER-alpha) signaling pathway using the BG1 cell line (AID 743079; active means well fitted curve in the direction sought with a large enough effect in the repeat runs; an effect the other way counts as inactive or inconclusive; further: nearly all actives have a fitted effect of over 20% in size)
[29] = qHTS assay to identify small molecule antagonists of the estrogen receptor alpha (ER-alpha) signaling pathway using the BG1 cell line (AID 743080);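 further: BG1 cells stimulated with 17beta-estradiol alongside compound; series mostly up to about 70 µM; nearly all actives have a fitted effect of over 25% in size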
Summary of the method: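 Luminescence from a 4×ERE-luciferase reporter in BG1-Luc-4E2 cells served as read-out. Cells, pre-cultured 5 days in stripped-serum phenol-red-free medium, were exposed to compound with 17beta-estradiol co-stimulation for 21.5 h at 37 C.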

[30] = target: Aromatase (Homo sapiens) (UniProt P11511); experiment: qHTS assay to identify aromatase inhibitors (AID 743083; active means well fitted curve in the direction sought with a large enough effect in the repeat runs; an effect the other way counts as inactive or inconclusive; further: series mostly up to about 70 µM; nearly all actives have a fitted effect of over 55% in size)
[31] = qHTS assay to identify aromatase inhibitors - cell viability counter screen (AID 743084; active means well fitted curve in the direction sought with a large enough effect in the repeat runs; an effect the other way counts as inactive or inconclusive;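 further: cells stimulated with testosterone during compound exposure; nearly all actives have a fitted effect of over 55% in size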)
[32] = qHTS assay to identify small molecule that activate the aryl hydrocarbon receptor (AhR) signaling pathway - cell viability counter screen (AID 743086; active means well fitted curve in the direction sought with a large enough effect in the repeat runs; an effect the other way counts as inactive or inconclusive;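 further: HepG2 liver cells carrying the AhR DRE luciferase reporter; series mostly up to about 70 µM; nearly all actives have a fitted effect of over 45% in size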)
Summary of the method: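 HepG2-AhR-luc (HG2L7.5c1) cells, 4000/well, were preincubated 5 h at 37C, exposed to compound in qHTS format for 24 hr at 37C, then given CellTiter-Fluor for 30 min; viability was read as fluorescence in the reporter wells.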

[33] = target: Peroxisome proliferator-activated receptor gamma (Homo sapiens) (UniProt P37231); experiment: qHTS assay to identify small molecule agonists of the peroxisome proliferator-activated receptor gamma (PPARg) signaling pathway (AID 743094; active means well fitted activation curve with a large enough effect in the signal ratio in the repeat runs, not every such curve was filed as active; the % refers to the signal ratio)
Summary of the method: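 Stably transfected HEK293H cells (GeneBLAzer PPARg UAS-bla) were incubated with test substances for 17 h at 37C after a 5 h pre-incubation; beta-lactamase activity was then detected by FRET substrate fluorescence.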

Measured: Potency

Chain of Acetylcholinesterase (Homo sapiens) (P22303 whole entry, looked up): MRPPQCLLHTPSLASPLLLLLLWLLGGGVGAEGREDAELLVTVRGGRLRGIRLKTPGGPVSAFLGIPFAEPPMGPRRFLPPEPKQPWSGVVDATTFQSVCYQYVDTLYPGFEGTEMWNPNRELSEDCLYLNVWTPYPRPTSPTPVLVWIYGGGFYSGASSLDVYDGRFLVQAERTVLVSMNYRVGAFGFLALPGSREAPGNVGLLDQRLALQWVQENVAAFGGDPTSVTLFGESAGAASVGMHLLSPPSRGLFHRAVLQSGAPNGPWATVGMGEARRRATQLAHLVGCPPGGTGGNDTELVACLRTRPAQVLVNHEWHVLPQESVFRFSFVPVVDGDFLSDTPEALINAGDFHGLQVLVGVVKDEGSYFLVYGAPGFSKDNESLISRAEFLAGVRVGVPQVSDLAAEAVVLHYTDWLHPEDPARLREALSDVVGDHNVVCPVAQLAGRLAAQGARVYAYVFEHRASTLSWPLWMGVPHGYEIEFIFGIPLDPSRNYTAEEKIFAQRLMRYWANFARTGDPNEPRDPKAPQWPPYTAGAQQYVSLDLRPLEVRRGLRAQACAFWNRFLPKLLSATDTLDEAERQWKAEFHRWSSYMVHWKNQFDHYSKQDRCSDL
Chain of Estrogen receptor (Homo sapiens) (P03372 whole entry, looked up): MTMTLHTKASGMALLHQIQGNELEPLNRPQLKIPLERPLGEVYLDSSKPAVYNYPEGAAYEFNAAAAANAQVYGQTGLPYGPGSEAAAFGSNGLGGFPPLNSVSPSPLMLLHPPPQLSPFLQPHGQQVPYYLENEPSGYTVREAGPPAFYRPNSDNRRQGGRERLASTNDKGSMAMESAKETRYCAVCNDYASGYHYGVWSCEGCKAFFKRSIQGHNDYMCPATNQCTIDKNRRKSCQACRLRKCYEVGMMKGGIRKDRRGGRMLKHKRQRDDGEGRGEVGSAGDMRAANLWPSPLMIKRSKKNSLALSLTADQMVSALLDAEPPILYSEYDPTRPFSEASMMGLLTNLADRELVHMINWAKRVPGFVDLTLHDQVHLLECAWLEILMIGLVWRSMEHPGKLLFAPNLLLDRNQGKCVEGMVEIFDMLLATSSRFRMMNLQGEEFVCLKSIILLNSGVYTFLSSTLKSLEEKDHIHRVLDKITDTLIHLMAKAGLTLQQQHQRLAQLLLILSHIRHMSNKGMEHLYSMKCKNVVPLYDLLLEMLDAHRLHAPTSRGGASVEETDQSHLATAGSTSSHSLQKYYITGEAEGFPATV
Chain of Glucocorticoid receptor (Homo sapiens) (P04150 whole entry, looked up): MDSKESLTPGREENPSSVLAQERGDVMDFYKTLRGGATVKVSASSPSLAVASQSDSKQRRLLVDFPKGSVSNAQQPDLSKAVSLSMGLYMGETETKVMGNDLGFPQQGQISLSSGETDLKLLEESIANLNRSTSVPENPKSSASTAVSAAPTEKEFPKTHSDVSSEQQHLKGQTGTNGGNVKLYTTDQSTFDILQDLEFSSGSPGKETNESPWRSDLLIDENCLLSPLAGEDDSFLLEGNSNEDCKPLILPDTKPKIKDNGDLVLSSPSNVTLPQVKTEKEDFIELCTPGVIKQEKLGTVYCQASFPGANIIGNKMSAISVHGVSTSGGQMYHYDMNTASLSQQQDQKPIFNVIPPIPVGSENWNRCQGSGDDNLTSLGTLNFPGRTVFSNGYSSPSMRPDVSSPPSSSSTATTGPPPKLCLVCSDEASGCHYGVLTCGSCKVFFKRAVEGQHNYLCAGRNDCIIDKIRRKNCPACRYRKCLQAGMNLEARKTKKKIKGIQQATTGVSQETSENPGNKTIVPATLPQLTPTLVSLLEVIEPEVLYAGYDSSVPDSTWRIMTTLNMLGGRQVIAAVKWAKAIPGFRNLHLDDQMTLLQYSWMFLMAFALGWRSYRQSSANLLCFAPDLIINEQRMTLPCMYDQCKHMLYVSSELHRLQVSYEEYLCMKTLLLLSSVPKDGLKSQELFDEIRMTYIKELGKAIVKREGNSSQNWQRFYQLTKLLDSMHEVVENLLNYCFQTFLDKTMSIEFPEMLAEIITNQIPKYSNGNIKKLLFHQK
Chain of Aromatase (Homo sapiens) (P11511 whole entry, looked up): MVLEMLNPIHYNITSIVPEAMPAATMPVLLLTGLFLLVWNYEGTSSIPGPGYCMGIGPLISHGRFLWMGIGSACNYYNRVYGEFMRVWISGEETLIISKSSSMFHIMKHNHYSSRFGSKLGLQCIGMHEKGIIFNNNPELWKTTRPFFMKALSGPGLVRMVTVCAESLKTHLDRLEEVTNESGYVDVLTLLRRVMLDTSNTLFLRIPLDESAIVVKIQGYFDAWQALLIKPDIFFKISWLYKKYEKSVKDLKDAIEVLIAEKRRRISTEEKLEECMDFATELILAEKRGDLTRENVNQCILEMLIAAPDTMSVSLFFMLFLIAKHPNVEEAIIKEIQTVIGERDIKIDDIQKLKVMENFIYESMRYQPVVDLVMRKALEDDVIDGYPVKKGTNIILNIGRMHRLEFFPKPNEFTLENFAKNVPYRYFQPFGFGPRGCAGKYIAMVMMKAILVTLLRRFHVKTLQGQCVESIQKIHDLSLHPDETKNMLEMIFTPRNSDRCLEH
Chain of Peroxisome proliferator-activated receptor gamma (Homo sapiens) (P37231 whole entry, looked up): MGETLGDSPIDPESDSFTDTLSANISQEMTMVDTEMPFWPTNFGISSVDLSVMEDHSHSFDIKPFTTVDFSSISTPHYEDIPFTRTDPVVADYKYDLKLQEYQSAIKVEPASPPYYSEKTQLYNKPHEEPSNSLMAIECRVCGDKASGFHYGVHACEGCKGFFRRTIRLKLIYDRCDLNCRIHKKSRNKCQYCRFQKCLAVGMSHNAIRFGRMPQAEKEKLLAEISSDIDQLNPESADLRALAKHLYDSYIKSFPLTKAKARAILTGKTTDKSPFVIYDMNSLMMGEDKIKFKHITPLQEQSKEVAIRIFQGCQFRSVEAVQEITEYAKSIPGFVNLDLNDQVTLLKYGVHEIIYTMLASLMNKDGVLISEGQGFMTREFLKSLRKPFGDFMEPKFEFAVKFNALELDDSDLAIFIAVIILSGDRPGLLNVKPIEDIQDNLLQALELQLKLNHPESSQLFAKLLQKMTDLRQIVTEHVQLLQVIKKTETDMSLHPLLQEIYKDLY

CC(=O)NCCCCCC(=O)O
inactive: [1] | [2]

CCCCN(CCCC)C(=O)N(CCCC)CCCC
inactive: [1] | [3] | [2]

CC(=O)OCCOC(C)=O
inactive: [1] | [3] | [2]

S=c1nccc[nH]1
inactive: [1] | [3] | [2]

Oc1ccccc1F
inactive: [1] | [3] | [2]

COc1cc(C[C@H](C)N)c(OC)cc1C
not listed: [1] | [2] | [3]
inactive: all other assays above
